Source: PubChem BioAssay (National Center for Advancing Translational Sciences (NCATS))
Only some compounds are listed: those with a hit (about 10% of all), similar ones and a draw of the others.
G9a inh – qHTS Assay for Inhibitors of Histone Lysine Methyltransferase G9a; AID 504332, 2011; Potency, µM (series often up to 102 µM), for the others: at the highest dose activity, negative = inhibition, hits mostly inhibitors; G9a H3K9 monomethylation, AlphaScreen, 2 h; 8.8% of 350,000 active; further: potency means the concentration at half of the fitted maximal effect; on the % scale 0 is the no-effect control and ±100 the full control effect; nearly all actives have a fitted effect of over 75% in size
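Chemiluminescent proximity detection of H3K9 monomethylation, read after 10 min bead incubation in the dark. Reaction: 20 nM G9a, 500 nM biotin-H3K9 peptide, 20 uM SAM cofactor, 2 h, room temperature, following 15 min enzyme-compound preincubation.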
JMJD2A Tudor inh – qHTS Assay for Inhibitors of JMJD2A-Tudor Domain | AlphaScreen JMJD2A-Tudor / H3K4me3 peptide binding | Potency, µM (top dose mostly 114 µM), without a hit: at the top dose activity change, negative = inhibition, most hits filed as inhibitors | 4.4% of 390,000 active; further: potency means the concentration at half of the fitted maximal effect; on the % scale 0 is the no-effect control and ±100 the full control effect; nearly all actives have a fitted effect of over 50% in size
Six1-Eya2 blk – qHTS Assay for Inhibitors of the Six1/Eya2 Interaction. 0.56% of 360,000 active. AlphaScreen GST-Six1/His-Eya2 binding, biochemical; hits give low values. Homeobox protein SIX1 (Homo sapiens) + Protein phosphatase EYA2 (Homo sapiens), …. activity change, % (no concentration beside the values); in the data active means activity change below about -65%; inconclusive means mostly about -30% to -63%; further: on the % scale 0 is the no-effect control and ±100 the full control effect
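AlphaScreen with GST-Six1 and His-Eya2 (5X mix: 250 nM and 500 nM), glutathione donor and nickel acceptor beads; buffer 50 mM Tris pH 8.0, 300 mM NaCl, 1 mM TCEP; 1 h at 37 C in the dark.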
CtBP-E1A inh – qHTS Assay for Inhibitors of the CtBP/E1A Interaction | CtBP / adenovirus E1A interaction (AlphaScreen) | AlphaScreen GST-E1A/His-CtBP binding, 1536-well; hits give low values | activity change, % (concentration not given with the values) | 0.49% of 340,000 active | AID 651724, 2012; in the data active means activity change below about -65%; inconclusive means mostly about -30% to -63%; further: on the % scale 0 is the no-effect control and ±100 the full control effect
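Protein mix (5X: 125 nM each GST-E1A, His-CtBP) was incubated with pinned compound 2 h at 37 deg C in dark, in 50 mM Tris pH 8.0 buffer with 300 mM NaCl. Glutathione donor and nickel acceptor beads followed; AlphaScreen signal read after 1 h.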
HP1b binding inh – HTS for Inhibitors of HP1-beta Chromodomain Interactions with Methylated Histone Tails | AID 540317, 2011 | 0.56% of 390,000 active | AlphaScreen HP1-beta / biotin-H3K9me3 peptide binding | Potency, µM (titrated, usually from 114 µM), without a hit: at the highest dose activity change, negative = inhibition, most hits filed as inhibitors; further: potency means the concentration at half of the fitted maximal effect; nearly all actives have a fitted effect of over 70% in size
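AlphaScreen: HP1-beta (50 nM) preformed 30 min with biotin-H3(1-18)K9me3 peptide (50 nM) in PBS pH 7.4, 0.01% Tween-20. Compound added for 30 min at RT, then streptavidin donor/nickel chelate acceptor beads (10 ug/mL) for 30 min.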
BAZ2B inh – qHTS Assay for Inhibitors of BAZ2B. 4.4% of 360,000 active. Bromodomain adjacent to zinc finger domain protein 2B (Homo sapiens), Q9UIF8. AlphaScreen BAZ2B-H3K14Ac peptide displacement. Potency, µM (highest dose often 114 µM), for inactives: at the highest dose activity change, negative = inhibition, actives largely listed as inhibitors; further: potency means the concentration at half of the fitted maximal effect; on the % scale 0 is the no-effect control and ±100 the full control effect; nearly all actives have a fitted effect of over 60% in size
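Complex of BAZ2B and biotin-H3K14Ac (50 nM apiece) forms over 30 min at RT, then faces library compounds up to 110 uM for another 30 min; AlphaScreen beads added, 20 min dark incubation, luminescence read.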
Active calls of the source: *; ? = inconclusive; . = no result given; ! = a repeat was not active; [ ] = another dose, or the depositor's remark. Unless noted, the call rests on the fitted dose curve; in most records, active means well fitted inhibition curve with a large enough effect; inconclusive means small, poorly fitted or top-dose-only effect; inactive means no such curve, though single readings can be large or run the other way.

SMILES	G9a inh	JMJD2A Tudor inh	Six1-Eya2 blk	CtBP-E1A inh	HP1b binding inh	BAZ2B inh
COc1ccc(CNC(=O)Cn2c(=O)oc3cc(S(=O)(=O)N4CCCCCC4)ccc32)cc1	-1%[59 µM]	-16%	.	.	-17%	-8%
CSc1cccc(NC(=O)c2cccc(N3CCCS3(=O)=O)c2)c1	-15%[59 µM]	-17%	.	.	30%	-15%
Cc1cc(C)n2nc(C(=O)N/N=C/c3ccc(Cl)cc3)nc2n1	-2%	-16%	7	.	36%	4%
Cc1cccc2nc(Cn3c(=O)n(-c4ccc(Cl)cc4)c(=O)c4c5c(sc43)CCC5)cc(=O)n12	1%[59 µM]	-12%	.	.	18%	7%
Cc1cccc(N=c2c([N+](=O)[O-])nn(-c3ccc(Cl)cc3)n2O)c1	28µM*	-9%	-1	-3	3%	10µM*
CCOC(=O)C1=C[C@]2(CC)CCCN3CCc4c(n1c1ccccc41)[C@@H]32	22µM*!	-34%	3	2	26%	?
Cc1nc(NS(=O)(=O)c2ccc(Cl)s2)c2c3c(sc2n1)CCCC3	50µM*	-26%	-8	.	18%	-29%
CCC1Nc2ncnc(N3CCN(c4ccccn4)CC3)c2N(Cc2ccc(Cl)cc2)C1=O (stereo not drawn)	-26%[2.33 µM]	?	-25	-24	0%	56µM*
O=C(CN(c1cccc(Br)c1)S(=O)(=O)c1ccccc1)N/N=C/c1cc([N+](=O)[O-])ccc1O	.	50µM*	-14	?	-12%	.
Cc1ccc(-c2nnc(Nc3ccc(OCC(N)=O)cc3)c3ccccc23)cc1S(=O)(=O)N(C)C	-4%[59 µM]	-17%	.	.	29%	-19%
O=C(CN1C(=O)C(c2ccccc2)Oc2cccnc21)NCc1ccccc1F (stereo not drawn)	-7%[59 µM]	20µM*	1	-2	18%	-23%
COc1ccc(-c2nc3cnc(OC)nc3n(-c3ccc(OC)cc3)c2=O)cc1	-4%[0.501 µM]	.	.	.	.	.
COc1ccc(-n2c(Cn3nnc4ccccc43)nnc2SCC(=O)O)cc1	-7%[59 µM]	-6%	7	-1	29%	.
CCCCN(C(=O)CSc1nnnn1C)c1c(N)n(Cc2ccccc2)c(=O)[nH]c1=O	13%	-5%	0	1	6%	-17%
COc1ccc(NC(=O)CSc2nnc(Cc3cccn3C)n2-c2ccc(F)cc2)cc1OC	?	-35%	-11	-7	5%	50µM*
CCOC(=O)c1c(C)[nH]c(NC(=O)NNC(=O)c2ccccc2Cl)c1C	19%[2.33 µM]	-16%	3	-5	33%	4%
Nc1ccc(Cc2nc3cc4ccccc4cc3[nH]2)cc1	-22%[59 µM]	?	-12	8	5%	-36%
Cc1sc2ncnc(NCCN3CCOCC3)c2c1C	8.9µM*	1.6µM*	-1	3	-50%	50µM*
Cc1c(C(=O)N(Cc2ccc(Cl)cc2)CC2CCCO2)oc2ccc(F)cc12 (stereo not drawn)	78%[59 µM]	63%	.	.	114%	47%
Cc1ccccc1OCCC(=O)Nc1cc(S(=O)(=O)N2CCCCC2)ccc1N1CCN(C)CC1	.	-28%	-12	.	2%	.
CCN1C(=O)/C(=C/C=C2/Sc3ccc4ccccc4c3N2CCO)SC1=S	-9%[59 µM]	-17%	-5	-21	5%	?
COc1ccc(/C=C/C(=O)N2CCN(c3ccccc3)CC2)cc1S(=O)(=O)N1CCOCC1	4%	-12%	-2	-9	11%	-26%
O=C(COc1ccc(F)cc1)Nc1ccccc1C(=O)OCc1cc(=O)n2ccsc2n1	-23%[59 µM]	-25%	.	.	56%	?
COc1ccccc1NC(=O)CSC1=Nc2ccccc2C2=NC(CC(=O)NCc3ccc4c(c3)OCO4)C(=O)N12 (stereo not drawn)	-3%[59 µM]	-31%	.	.	7%	-16%
Cc1ccc(CNC(=O)c2c(-c3ccc(F)cc3F)noc2C)o1	-1%[59 µM]	-3%	.	.	17%[57 µM]	-1%
SMILES	G9a inh	JMJD2A Tudor inh	Six1-Eya2 blk	CtBP-E1A inh	HP1b binding inh	BAZ2B inh
Oc1ccc2ccccc2c1CN1CCN(C/C=C/c2ccccc2)CC1	10µM*	?	-18	?	10%	?
Cc1ccc2c(c1)N(C)/C(=C/c1cccc[n+]1C)S2	6.3µM*	?	-14	-12	-25%	?
O=C(NCc1cccs1)c1ccc2c(c1)sc1nc(-c3ccc(F)cc3)cn12	10µM*	-19%	.	.	42%	-17%
Cc1cccc(NCc2nnc(-c3ccccc3)o2)c1C	5%	79µM*	-10	-10	-13%	-7%
CC1CCN(c2ncnc3c2nnn3C)CC1	-7%[59 µM]	-9%	.	.	44%	-16%
CCN1CCN(c2nc(-c3cccnc3)nc3ccccc23)CC1	?	89µM*	-2	-10	5%	-34%
CC12CCC(/C(=N/O)C1=O)C2(C)C (stereo not drawn)	.	-9%	.	.	27%	.
COc1cc(OC)cc(C(=O)Nc2ccc3nc4c(c(Nc5ccc(OC)c(OC)c5)c3c2)CCCC4)c1	18µM*	?	.	.	?	10µM*
O=C(NCc1cc(Br)cc(Br)c1OC(=O)c1ccccc1[N+](=O)[O-])c1ccccc1	40µM*	-31%	-72*	?	-3%	-24%
Cc1nn(-c2ccccc2)c(C)c1/C=N\N1CCN(c2ccc(Cl)cc2)CC1	?	28µM*	-11	-2	?	32µM*
Cc1cccc(NC(=S)NNC(=S)NC2CCCCC2)c1C	1.3µM*	-26%	-6	-11	-14%	-9%
O=C(O)C1CCC(N2C(=O)C3C4CCC(C4)C3C2=O)CC1 (stereo not drawn)	25%	-8%	1	6	35%	0%
C(=C\c1ccc2ccccc2n1)/c1ccccc1	195%[59 µM]	149%	3	.	137%	262%
COc1cc(CN2CCN(S(=O)(=O)c3ccccc3)CC2)cc(OC)c1OC	28µM*	20µM*	6	.	?	?
COc1cc(C=C2C(=O)C=CC2=O)ccc1O	.	.	-74*	7	.	.
O=C(CCS(=O)(=O)c1ccccc1)Nc1nc2cc3c(cc2s1)OCO3	?	-6%	0	7	38%	71µM*
COc1cccc(C(CNc2ccc(S(=O)(=O)N3CCN(C)CC3)cc2[N+](=O)[O-])N(C)C)c1 (stereo not drawn)	50µM*	?	-6	2	-22%	?
Cc1ccccc1-c1nc(CS(=O)(=O)CC(=O)NCc2ccc3c(c2)OCO3)c(C)o1	50µM*	-16%	0	-5	43%	-9%
CC(C)OC(=O)c1c(N)sc2c1CCCC2	.	?	-4	-6	-36%	.
CC(=O)N[C@H](C(=O)N[C@@H](C)C(=O)N[C@H](C#N)CC(=O)O)C(C)C	4%[12.7 µM]	.	.	.	.	1%
